Jurkat NFkB inh: inhibitors of the PMA/ionomycin-induced NF-kB reporter in Jurkat cells. PMA/ionomycin-induced NF-kB luciferase reporter, luminescence. AID 435003. inhibition, % at 4 µM. hit rate 0.53% among 330,000; in the data active = inhibition above about 50%
Gli-Sufu block: Gli-Sufu pathway antagonism; inhibition, % at 5 µM; Sufu-KO-LIGHT fibroblasts, Gli luciferase reporter luminescence; hit rate 0.74% among 340,000;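 active = inhibition above about 55%, limit read from the data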;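 note: 0% = DMSO-treated cells and 100% = wells with medium but no cells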
CSC inhib: blocks cancer stem cells | AID 2717 | inhibition, % at 7.5 µM | cancer stem cell-like cells viability, luminescence | hit rate 1.1% among 300,000; in the data active = inhibition above about 75%; inconclusive = no clear call, values can overlap the other calls; tested in HMLE shEcad cells
Mdm2-MdmX inh: inhibitors of human Mdm2/MdmX interaction; O15151+Q00987; inhibition, % at 8 µM; hit rate 3% among 330,000; SaOS-2 split-luciferase Mdm2/MdmX complementation, luminescence;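 active = inhibition of at least 50% at 8 µM in the primary screen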
Target sequence (O15151 whole entry, looked up): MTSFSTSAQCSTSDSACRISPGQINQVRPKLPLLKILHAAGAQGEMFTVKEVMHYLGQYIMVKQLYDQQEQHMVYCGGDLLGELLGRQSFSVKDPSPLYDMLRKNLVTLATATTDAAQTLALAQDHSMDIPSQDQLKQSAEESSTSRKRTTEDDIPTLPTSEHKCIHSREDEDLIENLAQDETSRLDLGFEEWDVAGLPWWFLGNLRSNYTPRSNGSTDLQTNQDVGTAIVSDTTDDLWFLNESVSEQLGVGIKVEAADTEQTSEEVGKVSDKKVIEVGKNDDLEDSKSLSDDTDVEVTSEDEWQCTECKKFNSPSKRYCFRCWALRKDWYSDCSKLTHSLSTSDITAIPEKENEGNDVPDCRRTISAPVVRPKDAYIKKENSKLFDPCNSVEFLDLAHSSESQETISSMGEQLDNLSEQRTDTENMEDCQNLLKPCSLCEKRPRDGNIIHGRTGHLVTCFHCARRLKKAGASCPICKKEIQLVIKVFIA
Target sequence (Q00987 whole entry, looked up): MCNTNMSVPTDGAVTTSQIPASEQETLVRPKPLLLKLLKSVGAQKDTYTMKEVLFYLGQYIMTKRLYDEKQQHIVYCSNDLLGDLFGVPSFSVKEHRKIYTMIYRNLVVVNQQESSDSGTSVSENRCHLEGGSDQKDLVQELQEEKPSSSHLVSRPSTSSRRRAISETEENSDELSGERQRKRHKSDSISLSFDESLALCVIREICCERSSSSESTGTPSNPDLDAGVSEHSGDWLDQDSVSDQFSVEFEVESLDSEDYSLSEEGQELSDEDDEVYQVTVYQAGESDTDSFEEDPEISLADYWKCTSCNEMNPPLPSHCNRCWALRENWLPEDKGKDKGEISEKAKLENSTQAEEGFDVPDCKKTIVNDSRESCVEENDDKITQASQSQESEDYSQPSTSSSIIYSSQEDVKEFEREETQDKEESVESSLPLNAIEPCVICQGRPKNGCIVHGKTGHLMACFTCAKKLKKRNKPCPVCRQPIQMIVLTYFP
Beta cell apopt: beta cell apoptosis inhibition | INS-1E cytokine-induced death, ATP luminescence, 48 h; percent of positive-control rescue, neutral wells zero | protection from apoptosis, % (no concentration beside the values) | hit rate 0.8% among 300,000 | AID 435005;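 active = Every replicate reaches about 75%, or at least half do and their mean reaches it too, limit read from the data; inconclusive = At least half of replicates reach the limit but their mean does not; inactive = Under half of replicates reach the limit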;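 note: 0% = cytokine-treated negative control wells and 100% = positive control rescue; higher means more ATP so stronger rescue from cytokine killing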
697 NFkB inh: lowers PMA/ionomycin-induced NF-kB signal in 697 B cells; 697 B-cell NF-kB luciferase reporter, 16 h; inhibition, % at 4 µM; hit rate 0.33% among 330,000; AID 435022; in the data active = inhibition above about 35%
Mdm2 MdmX conf: confirmation of human Mdm2/MdmX interaction inhibitors; shares compounds with Mdm2-MdmX inh; Mdm2-MdmX binding, luminescent assay; inhibition, % at 8 µM; hit rate 55% among 10,000; AID 489028; in the data active = inhibition above about 40%
Full FLuc ctr: counter-screen for Mdm2/MdmX inhibitors: full-length luciferase; shares compounds with Mdm2-MdmX inh; SaOS-2 full-length luciferase counterscreen, luminescence; inhibition, % at 8 µM; hit rate 77% among 6,200; AID 504607;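 active = mean inhibition at 8 µM reaching about 37%, which flags the compound as non-specific, limit read from the data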;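 note: p53-null SaOS-2 cells with luciferase driven by a doxycycline-inducible promoter; compound on cells about two nights before reading with doxycycline added after day one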
Starred values were filed as active, the others as inactive; ? = inconclusive; . = not tested or not shown. Shown are actives, neighbours in structure and some others; about 4.5% of the full set was active somewhere.

SMILES	Jurkat NFkB inh	Gli-Sufu block	CSC inhib	Mdm2-MdmX inh	Beta cell apopt	697 NFkB inh	Mdm2 MdmX conf	others
CCOc1cc(C(=O)N/N=C/c2cn(-c3ccccc3)nc2-c2cc3ccccc3o2)cc(OCC)c1OCC	.	-96.8	.	.	.	.	.
CCN(CC)c1ccc(S(=O)(=O)N2CCOCC2)cc1NC(=O)c1cc(=O)c2ccccc2o1	4.4	11.1	-3.3	50.9*	24.3	5.9	22.8
COC(=O)[C@@]1(Cc2ccccc2)[C@H]2C(=O)N(Cc3ccccc3)C(=O)[C@H]2[C@H]2CN=C(SCc3ccc(Cl)cc3)N21	.	8.0	.	99.1*	.	6.9	99.4*	Full FLuc ctr=52.8*
Cc1cc(C)cc(OCC(=O)NNC(=O)c2ccccn2)c1	12.4	-4.2	22.5	50.4*	0.1	11.8	31.5
FC(F)Sc1ccc(NC(=S)NCc2ccccc2)cc1	-0.8	-3.2	4.4	-18.2	-3.1	1.2	.
CCN(CC)CCNC(=O)c1ccc(NC(=O)c2cn(-c3ccc(F)cc3)nc2-c2cccc(OC)c2)cc1	-6.2	20.9	20.9	96.4*	14.9	6.3	58.2*	Full FLuc ctr=27.9
CN(CC(O)COc1ccc2ccccc2c1)C1CCCCC1 (stereo not drawn)	-2.5	-7.2	-8.7	-5.2	6.8	18.4	.
CCN(CC)S(=O)(=O)c1ccc(NC(=O)c2cc(-c3cccs3)nc3ccccc23)cc1	8.6	-6.4	-6.7	50.2*	10.1	34.5	23.0
COC(=O)[C@@]1(C)[C@H]2C(=O)N(Cc3ccccc3)C(=O)[C@H]2[C@H]2CN=C(SCc3ccc(Cl)cc3)N21	.	4.4	.	97.5*	.	-15.1	99.6*	Full FLuc ctr=55.6*
N#Cc1nc(-c2ccc(OCc3ccc(Cl)cc3)cc2)oc1N1CCC(C(N)=O)CC1	5.6	3.6	-11.3	5.4	-3.9	-0.2	.
O=C(c1ccc(S(=O)(=O)c2cccc(Cl)c2)c([N+](=O)[O-])c1)N1CCN(Cc2ccccc2)CC1	18.0	13.1	.	94.2*	.	-9.2	85.1*	Full FLuc ctr=57.7*
CC(=O)Nc1nc(C)c(CCC2OCCO2)c(=O)[nH]1	-1.6	4.6	-8.1	5.5	-10.1	11.0	.
COc1ccc(NC(=O)/C(=C\c2cc(OC)c(OC)cc2[N+](=O)[O-])NC(=O)c2ccccc2)cc1	-6.2	-13.9	.	51.6*	-1.3	13.5	-11.3
O=C(CS(=O)(=O)c1ccccc1)Nc1ccc(Cl)cn1	-6.0	-10.6	0.2	-4.8	6.9	7.4	.
O=C(NCCc1ccc(Cl)cc1)C1CCN(C(=O)c2ccc(F)cc2)CC1	-5.7	23.6	-15.4	36.3	-0.6	2.7	.
O=C(Cn1nnc(-c2ccccc2)n1)NCC(=O)Nc1ccc(F)c(F)c1F	1.9	-4.5	4.1	17.7	-0.6	2.5	.
O=C1CCNc2ccc(-c3ccccc3)cc21	-19.7	-4.6	-3.2	7.9	.	-16.5	.
Cc1noc(C)c1NC(=O)N(C)C[C@H]1Oc2ccc(NS(=O)(=O)c3cccs3)cc2C(=O)N([C@H](C)CO)C[C@@H]1C	-15.0	-4.6	14.4	19.3	-3.3	-11.7	.
O=C(COC(=O)c1c2c(nc3ccccc13)CCN(Cc1ccccc1)C2)Nc1c(F)cccc1F	20.0	12.4	14.3	72.3*	-0.8	21.7	68.5*	Full FLuc ctr=75.8*
Cc1ccc(NC(=O)CSC2=C(C#N)C(c3ccco3)C3=C(CC(C)(C)CC3=O)N2)cc1 (stereo not drawn)	-12.5	11.4	.	51.0*	-2.1	13.1	19.6
COCc1nnc(NC(=O)c2c(-c3c(Cl)cccc3Cl)noc2C)s1	-9.2	-8.8	4.8	7.2	-3.4	-15.1	.
Cc1cccc(CC(=O)N2CCCC2)c1	1.8	-5.8	-14.6	-8.9	-4.9	4.5	.
Cc1nn(C)c(C)c1NC(=O)CSc1nc(Cc2ccccc2)nc2c1cnn2-c1ccccc1	-8.2	-12.0	8.2	94.2*	-7.0	-41.8	57.1*	Full FLuc ctr=102.8*
CC(=O)Nc1nonc1-c1nc2ccccc2n1Cc1nnc(C)o1	-11.1	3.6	-13.9	19.5	-0.1	2.3	.
Cc1ccc(-n2c(O)c(/C=N/Nc3ccc(S(=O)(=O)N4CCOCC4)cc3[N+](=O)[O-])c3ccccc3c2=O)c(C)c1	12.3	19.6	-7.9	54.7*	29.8	12.4	25.6
SMILES	Jurkat NFkB inh	Gli-Sufu block	CSC inhib	Mdm2-MdmX inh	Beta cell apopt	697 NFkB inh	Mdm2 MdmX conf	others
COc1ccccc1N=c1oc2cc(O)ccc2cc1C(N)=O	2.1	4.2	?	24.3	16.7	-37.6	.
CC(=O)Nc1ccc(S(=O)(=O)NCc2ccccn2)cc1	17.5	0.1	-5.3	-4.8	-2.4	-16.5	.
Cc1nn(-c2ccccc2Cl)c(Cl)c1/C=N/Nc1cccc(C(=O)O)c1	-28.9	-267.2	12.3	73.1*	-4.2	-165.2	82.8*	Full FLuc ctr=124.2*
Cc1ccc(-n2nc3c(N4CCC(C(=O)NCCc5ccccc5C)CC4)nnc(C)c3c2C)cc1	39.4	31.9	83.2*	97.6*	61.5	2.8	42.7*	Full FLuc ctr=52.7*
N#C/C(=C/c1ccc(F)cc1)c1nnc(NC(=O)c2ccccc2)s1	-5.8	1.1	14.5	74.2*	1.5	-11.8	21.1
CCN(C(=O)c1cc2c(=O)[nH]c3ccc(C)cc3c2s1)c1cccc(C)c1	43.8	-2.4	31.3	50.0	9.7	-32.1	51.8*	Full FLuc ctr=64.1*
Cc1ccccc1C(=O)Nc1c(C(=O)N(CCN(C)C)Cc2ccco2)oc2ccccc12	0.2	8.6	-1.5	24.1	-6.3	10.8	.
Nc1[nH]c(=O)[nH]c(=O)c1N=Nc1ccc(C(=O)O)cc1	-18.5	1.2	3.2	-22.4	-2.7	-12.1	.
CCOc1ccc(CCNC(=O)Cn2ncn3nc(-c4ccc(OC)cc4)cc3c2=O)cc1OCC	-18.8	-10.7	-5.6	59.1*	.	-11.9	10.8
COC(=O)CSc1nnc([C@H](Cc2ccccc2)NC(=O)OC(C)(C)C)o1	-1.0	-2.6	-10.7	-31.5	-7.7	-2.3	.
Clc1cccc(-c2ccc(-c3nc4ccccn4c3NCc3ccccc3)cc2)c1	-7.5	-52.5	.	59.3*	.	-16.0	-57.1
CCOc1ccc(NC2=CC(=O)C(=O)c3ccccc32)cc1	.	-5.1	.	.	.	.	.
